Most compounds without a hit are left out; they make up all but 6.9% or so of the library.
Mdm2 MdmX PPI = human Mdm2/MdmX binding inhibition. SaOS-2 split-luciferase Mdm2/MdmX complementation, luminescence. hit rate 3% among 330,000. AID 485346. inhibition, % at 8 µM. O15151+Q00987;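 active = inhibition of at least 50% at 8 µM in the primary screen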
Target sequence (O15151 whole entry, looked up): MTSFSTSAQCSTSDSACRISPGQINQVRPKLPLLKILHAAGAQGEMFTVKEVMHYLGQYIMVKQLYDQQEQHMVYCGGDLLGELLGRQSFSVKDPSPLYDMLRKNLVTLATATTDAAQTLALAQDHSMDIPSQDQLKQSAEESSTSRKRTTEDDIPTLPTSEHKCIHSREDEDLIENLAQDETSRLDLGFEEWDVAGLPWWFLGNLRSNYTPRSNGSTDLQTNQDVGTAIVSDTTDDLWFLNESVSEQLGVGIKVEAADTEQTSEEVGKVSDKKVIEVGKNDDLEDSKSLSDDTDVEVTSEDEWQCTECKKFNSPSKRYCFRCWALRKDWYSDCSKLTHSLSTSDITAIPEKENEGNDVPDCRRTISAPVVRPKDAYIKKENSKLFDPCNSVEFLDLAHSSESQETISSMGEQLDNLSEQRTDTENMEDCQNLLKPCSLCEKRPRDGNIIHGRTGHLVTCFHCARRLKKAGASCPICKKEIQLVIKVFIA
Target sequence (Q00987 whole entry, looked up): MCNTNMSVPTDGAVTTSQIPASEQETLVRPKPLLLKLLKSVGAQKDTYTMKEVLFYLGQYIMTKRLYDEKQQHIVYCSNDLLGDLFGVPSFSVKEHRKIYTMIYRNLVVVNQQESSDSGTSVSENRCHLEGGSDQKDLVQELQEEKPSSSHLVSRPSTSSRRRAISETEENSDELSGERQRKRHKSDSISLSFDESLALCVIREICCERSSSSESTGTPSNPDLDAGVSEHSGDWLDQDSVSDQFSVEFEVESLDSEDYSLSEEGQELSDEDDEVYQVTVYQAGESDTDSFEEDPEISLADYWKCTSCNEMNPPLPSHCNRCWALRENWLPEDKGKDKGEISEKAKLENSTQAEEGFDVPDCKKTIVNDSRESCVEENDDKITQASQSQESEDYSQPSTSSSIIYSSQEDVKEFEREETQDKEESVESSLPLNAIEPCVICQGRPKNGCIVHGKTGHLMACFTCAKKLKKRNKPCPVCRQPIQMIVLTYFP
NR3A LBD binder = modulators (binders) of human NR3A ligand-binding domain; NR3A LBD differential scanning fluorimetry, Tm shift; 0% = protein alone, 100% = glycine-bound protein; Tm shift relative to glycine control, % at 25 µM; hit rate 2.5% among 340,000; AID 1259313;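 active = melting temperature shift of at least 10% of the positive control shift, at one fixed dose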
MPTP block = blocks calcium-induced mitochondrial swelling. hit rate 1.4% among 360,000. isolated mouse mitochondria, Ca2+ swelling absorbance, 30 min. inhibition, % at 10 µM;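 active = inhibition of 50% or more, scaled per plate between neutral and stimulator controls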
Beta cell apopt = blocks beta cell apoptosis; protection from apoptosis, % (test concentration not listed); hit rate 0.8% among 300,000; INS-1E cytokine-induced death, ATP luminescence, 48 h; percent of positive-control rescue, neutral wells zero;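 active = Every replicate reaches about 75%, or at least half do and their mean reaches it too, limit read from the data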;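 also: higher means more ATP so stronger rescue from cytokine killing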
CSC inhib = cancer stem cell inhibition; cancer stem cell-like cells viability, luminescence; inhibition, % at 7.5 µM; hit rate 1.1% among 300,000; in the data active = inhibition above about 75%; tested in HMLE shEcad cells
SKKanGAS inh = inhibitors of SKKanGAS S. pyogenes growth in kanamycin (SK-promoter or general growth effect). inhibition, % at 7.5 µM. hit rate 1.3% among 300,000. BacTiter-Glo, 6 h. AID 1662;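 active = mean replicate score, as percent of positive control median, at least 50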;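 also: strain carries kanamycin resistance gene driven by streptokinase promoter and grows in 40 µg/ml kanamycin; loss of luminescence reflects streptokinase promoter inhibition or plain growth inhibition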
Mdm2 MdmX conf = human Mdm2/MdmX binding inhibition, confirmed; hit rate 55% among 10,000; luminescent assay; AID 489028; inhibition, % at 8 µM; shares compounds with Mdm2 MdmX PPI; in the data active = inhibition above about 40%
FLuc counter = counter-screen for Mdm2/MdmX inhibitors: full-length luciferase. hit rate 77% among 6,200. inhibition, % at 8 µM. shares compounds with Mdm2 MdmX PPI. SaOS-2 full-length luciferase counterscreen, luminescence;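 active = mean inhibition at 8 µM reaching about 37%, which flags the compound as non-specific, limit read from the data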;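 also: p53-null SaOS-2 cells with luciferase driven by a doxycycline-inducible promoter; compound on cells about two nights before reading with doxycycline added after day one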
Of the large screens only hits and unclear results are named; the others gave an inactive call (follow-up assays come after a bar, where shown).

CCCCC(=O)NC(c1ccc(C(C)C)cc1)c1ccc2cccnc2c1O (centres undefined)	Mdm2 MdmX PPI 78, SKKanGAS inh 88 (no result: Beta cell apopt, CSC inhib) | Mdm2 MdmX conf 88 | FLuc counter inactive
O=C(CSc1nc(-c2ccccc2)cs1)NCCCN1CCCC1=O	none (no result: SKKanGAS inh)
COc1ccc(O)c(C(=O)c2cnn(-c3ccccn3)c2)c1	none
NS(=O)(=O)c1ccc(NC(=O)/C=C/c2cn(-c3ccccc3)nc2-c2cccc(Cl)c2)cc1	Mdm2 MdmX PPI 50.2, NR3A LBD binder 30.6 | Mdm2 MdmX conf inactive
CN(C)Cc1c(C(=O)N/N=C/c2ccncc2)nnn1-c1nonc1N	none
O=[N+]([O-])c1cccc2c(N3CCCC3)ccnc12	Mdm2 MdmX PPI 52, Beta cell apopt 112 | Mdm2 MdmX conf inactive
Clc1ccc(C=Cc2ccccn2)cc1	none (no result: Mdm2 MdmX PPI, Beta cell apopt, CSC inhib, SKKanGAS inh)
COc1ccc(-c2c(C#N)c(N)nc3c2CCc2ccccc2-3)cc1OC	Mdm2 MdmX PPI 89 (no result: MPTP block) | Mdm2 MdmX conf 85 | FLuc counter 50
CC(=O)Cn1cnc2c(cnn2-c2ccc(F)cc2)c1=O	none (no result: Mdm2 MdmX PPI, NR3A LBD binder, Beta cell apopt, CSC inhib, SKKanGAS inh)
Cc1cccc(NC(=O)Cn2cnc3c(oc4ccccc43)c2=O)c1C	Mdm2 MdmX PPI 64 | Mdm2 MdmX conf inactive
O=C(O)c1ccccc1C(=O)Nc1ccc(Oc2cccc3ccccc23)cc1	none (no result: Mdm2 MdmX PPI, Beta cell apopt, CSC inhib)
CC(=O)Nc1cccc(C(=O)/C=C/c2ccc[nH]2)c1	none
CN(C)c1ccc(NC(=O)/C=C/c2c(Cl)cccc2Cl)cc1	Mdm2 MdmX PPI 64 (no result: CSC inhib) | Mdm2 MdmX conf 69 | FLuc counter 50
CCn1nc(C)c(CN2CCC(C(=O)Nc3cccc(-c4cccc(F)c4)c3)CC2)c1C	Mdm2 MdmX PPI 53 | Mdm2 MdmX conf inactive
Cc1ccc(NC(=O)c2cc(C)n(-c3ccccc3)c2C)cc1	Mdm2 MdmX PPI 76.5 | Mdm2 MdmX conf 84.0 | FLuc counter 41.2
CN1CCN(c2nc(-c3ccc(C(C)(C)C)cc3)nc3ccccc23)CC1	Mdm2 MdmX PPI 50 | Mdm2 MdmX conf 48 | FLuc counter 173
COc1ccc(/C=N/N(C)C2=NS(=O)(=O)c3ccccc32)cc1	none
O=C(c1cc(S(=O)(=O)N2CCCCC2)ccc1Cl)N1CCOCC1	none (no result: Beta cell apopt)
COC(=O)c1c(NC(=O)CCl)sc(C(=O)N2CCOCC2)c1C	none
O=C1c2ccc3c4c(ccc(c24)C(=O)N1c1ccc(O)cc1)C(=O)N(c1ccc(O)cc1)C3=O	Mdm2 MdmX PPI 63, SKKanGAS inh inconclusive | Mdm2 MdmX conf inactive
Cc1cc(OCC(=O)Nc2nccs2)c2c(C)cc(=O)oc2c1	Mdm2 MdmX PPI 90 | Mdm2 MdmX conf inactive
Nc1nonc1-n1nnc(C(=O)N/N=C/c2cc(Cl)ccc2O)c1CN1CCCCCC1	Mdm2 MdmX PPI 68, Beta cell apopt 91, CSC inhib inconclusive, SKKanGAS inh 50 (no result: NR3A LBD binder) | Mdm2 MdmX conf 56 | FLuc counter inactive
COc1ccc2cc1Oc1ccc(cc1)C[C@H]1c3c(cc4c(c3Oc3cc5c(cc3OC)CCN(C)[C@@H]5C2)OCO4)CCN1C	Mdm2 MdmX PPI 100.4 (no result: Beta cell apopt) | Mdm2 MdmX conf 86.8 | FLuc counter inactive
C=C[C@@H]1c2cccc(C)c2N(S(=O)(=O)c2ccc(C)cc2)[C@H](c2ccc(OC(C)=O)cc2)C1(C#N)C#N	Mdm2 MdmX PPI 51.3, CSC inhib 106.7 (no result: SKKanGAS inh) | Mdm2 MdmX conf inactive
COc1ccc(C(CNC(=O)C(Cc2ccccc2)NC(N)=O)N(C)C)cc1 (centres undefined)	none
CN(Cc1ccccc1)C(=O)[C@@H]1CCCN1C(=O)[C@@H]1CCCN1C(=O)c1cccs1	none (no result: Mdm2 MdmX PPI, NR3A LBD binder, Beta cell apopt, CSC inhib, SKKanGAS inh)
CCOC(=O)N1CCC(Nc2ccc(N3C(=O)C4CCCCC4C3=O)cc2[N+](=O)[O-])CC1 (centres undefined)	none
Cc1ccc([N+](=O)[O-])cc1NC(=O)CN(C(=O)c1ccc(Cl)cc1)C1CCCCC1	none
CCCC(=O)N(Cc1cc(=O)[nH]c2ccccc12)c1cccc(C)c1	none
Cc1cccc(N(Cc2cc(=O)[nH]c3ccccc23)C(=O)CCl)c1	Mdm2 MdmX PPI 100, CSC inhib 105 | Mdm2 MdmX conf 100 | FLuc counter 56
CC(=O)c1c[nH]c(C(=O)NCc2cccc(C(F)(F)F)c2)c1	none
Cn1c(=O)c2c(SCc3ccccn3)nc(CC(C)(C)C)nc2n(C)c1=O	none
Cc1ccc(C)c(S(=O)(=O)N2CCCOC2CNC(=O)C(=O)NC2CCCC2)c1 (centres undefined)	none
COc1cc(C(=O)/C=C/c2cccnc2)ccc1O	Mdm2 MdmX PPI 51 (no result: Beta cell apopt) | Mdm2 MdmX conf inactive
NC(=S)N/N=C/c1ccc(-c2cccc([N+](=O)[O-])c2)o1	none
CC1(c2ccccc2)CC(C)(C)n2c(O)c(C3=NC(=S)NC3=O)c3cccc1c32 (centres undefined)	Mdm2 MdmX PPI 68 | Mdm2 MdmX conf inactive
O=C(CCl)Nc1ccc(Oc2cnc3ccccc3n2)cc1	Mdm2 MdmX PPI 67.4 | Mdm2 MdmX conf 49.5 | FLuc counter inactive
O=S(=O)(Cc1ccccc1)c1cnc2ccccc2n1	Mdm2 MdmX PPI 59 | Mdm2 MdmX conf inactive
O=C(N/N=C/c1cccc(Oc2ccccc2)c1)c1ccncc1	none
COc1ccc(NC(=O)CSc2nc3sc(C)c(C)c3c(=O)n2Cc2ccco2)cc1	Mdm2 MdmX PPI 87.3 (no result: CSC inhib) | Mdm2 MdmX conf inactive
O=C1C=C(c2cccs2)C[C@H](c2ccccc2)[C@H]1n1nnc([N+](=O)[O-])n1	Mdm2 MdmX PPI 74, Beta cell apopt 101, CSC inhib 149 | Mdm2 MdmX conf 54 | FLuc counter 172
CCOC(=O)C1=C(C)NC(C)=C(C(=O)OCC)C1c1ccccc1/C=C/C(=O)OC(C)(C)C	Mdm2 MdmX PPI 72, CSC inhib 99 (no result: NR3A LBD binder, MPTP block) | Mdm2 MdmX conf inactive
N=c1n(CCN2CCOCC2)c2ccccc2n1CC(=O)c1ccc(Cl)c(Cl)c1	none
COc1ccc(C(=O)O/N=C(\N)Cc2ccc(Cl)c(Cl)c2)cc1OC	Mdm2 MdmX PPI 100.7 | Mdm2 MdmX conf 99.5 | FLuc counter inactive
OC[C@@H]1CN(Cc2ccncc2)C[C@H](n2cnc3c(N4CCCC4)ncnc32)O1	none (no result: Mdm2 MdmX PPI, NR3A LBD binder, Beta cell apopt, CSC inhib, SKKanGAS inh)
Cc1ccccc1-c1cc2nc(Nc3ccc(F)cc3)n(C)c(=O)c2s1	none (no result: Mdm2 MdmX PPI, NR3A LBD binder, Beta cell apopt, CSC inhib, SKKanGAS inh)
O=C1/C(=C/c2ccc(F)cc2)Oc2cc(OC(=O)N3CCOCC3)ccc21	none
CCC(Sc1nc(-c2ccccc2)c(-c2ccccc2)[nH]1)C(=O)O (centres undefined)	none
C=CCn1c(O)c(N=NC(=S)Nc2cccc(OC)c2)c2ccccc21	Mdm2 MdmX PPI 58.3, SKKanGAS inh 87.1 | Mdm2 MdmX conf 40.0 | FLuc counter 48.2
Cc1ccc(C)c(CN2CCC(CNC(=O)Nc3ccc(Cl)cc3)CC2)c1	none
O=C(Nc1nnc(-c2ccc(F)cc2)o1)c1cc(Cl)sc1Cl	Mdm2 MdmX PPI 62, SKKanGAS inh 105 (no result: Beta cell apopt, CSC inhib) | Mdm2 MdmX conf inactive | FLuc counter 38
